Assay outcomes from PubChem.
Hits are enriched below; roughly 3.5% of the tested compounds scored in any of these assays.
Rv3671c protease: inhibitors of M. tuberculosis serine protease Rv3671c | hit rate 0.048% among 320,000 | inhibition, % at 5.96 µM | AID 2606 | P9WHR9; in the data active = inhibition above about 38%;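 note: extracellular domain of Rv3671c used as enzyme; 0% = enzyme with DMSO and 100% = no enzyme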
Target sequence (P9WHR9 whole entry, looked up, the tested form may be a part): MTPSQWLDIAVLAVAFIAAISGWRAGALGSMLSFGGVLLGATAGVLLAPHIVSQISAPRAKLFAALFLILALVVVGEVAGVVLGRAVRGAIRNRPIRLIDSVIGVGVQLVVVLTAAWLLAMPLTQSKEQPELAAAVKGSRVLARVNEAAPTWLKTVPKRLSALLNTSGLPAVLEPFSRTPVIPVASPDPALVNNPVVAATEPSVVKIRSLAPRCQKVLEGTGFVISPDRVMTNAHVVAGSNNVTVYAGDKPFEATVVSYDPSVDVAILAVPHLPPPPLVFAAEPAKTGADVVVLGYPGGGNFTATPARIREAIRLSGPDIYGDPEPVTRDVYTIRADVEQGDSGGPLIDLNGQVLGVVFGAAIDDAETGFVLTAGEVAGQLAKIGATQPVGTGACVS
GDH-TPI counter: inhibits GDH-TPI coupling enzymes, artifact for Mtb FBA screen. GDH-TPI coupled enzyme counterscreen, NADH absorbance. inhibition, % at 4.8 µM. hit rate 1.2% among 360,000; in the data active = inhibition above about 30%;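 note: 0% = DMSO wells and 100% = wells lacking the enzyme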
Mtb UGM inh: inhibitors of M. tuberculosis UDP-galactopyranose mutase; inhibition, % at 10 µM; hit rate 0.06% among 320,000; P9WIQ1; AID 504406; purified UGM, fluorescence polarization probe displacement; in the data active = inhibition above about 10%, passing the limit was not always enough; inconclusive = no clear call, values can overlap the other calls
FBA Mtb inh: inhibitors of M. tuberculosis fructose-bisphosphate aldolase; P9WQA3; purified M. tuberculosis FBA, fluorescence read-out; inhibition, % at 1 µM; hit rate 2.3% among 360,000; AID 588726; in the data active = inhibition above about 27%;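 note: 0% = vehicle and 100% = reference inhibitor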
Mtb bLac sens: beta-lactam sensitization of Mtb H37Rv; inhibition, % at 25 µM; M. tuberculosis H37Rv growth with meropenem, percent inhibition; hit rate 0.27% among 330,000; AID 434955; call rule not given here;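 note: growth measured after seven days incubation then overnight dye step; 0% = bacteria only wells and 100% = bacteria with antibiotic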
* hit, by the source's call; ? = inconclusive; . = no result shown; + = active, no number.

SMILES | Rv3671c protease | GDH-TPI counter | Mtb UGM inh | FBA Mtb inh | Mtb bLac sens
Cc1ccc(-c2nc3ccccc3s2)cc1S(=O)(=O)N1CCCC1 | -9 | 6 | 5 | 1 | -4
O=C(N/N=C/C(Br)=C\c1ccccc1)c1cccs1 | -6 | 31* | 5 | 0 | 60
CCC(CC)c1nn2c(N)c(/C=C3\C=Nc4ccccc43)c(=O)nc2s1 | -8 | 19 | 4 | + | -12
Cc1nn(-c2ccccc2C(=O)O)c(=O)c2ccccc12 | -1 | -4 | 2 | 4 | 1
CC(=O)Nc1ccc2c(COC(=O)[C@@H](NS(=O)(=O)c3ccc(C)cc3)C(C)C)cc(=O)oc2c1 | -6 | 23 | 1 | + | -6
NC(=S)N/N=C/c1c[nH]c2ccccc12 | -2 | 56* | -1 | -1 | 96
Cc1ccn2c(=O)nc(SCC(=O)N3N=C(c4cccs4)CC3c3ccc(F)cc3)nc2c1 (stereo not drawn) | 4 | 15 | 4 | 5 | 3
CN(C)/C=C/c1onc(-c2c(F)cccc2Cl)c1C#N | -13 | 31* | -3 | -2 | 5
COc1ccc2[nH]c3c(Cl)ncnc3c2c1 | -2 | 6 | 1 | 2 | 4
CCOC(=O)c1cc2c(=O)[nH]ccc2nc1C | 2 | 7 | 0 | 120* | -3
COc1ccc(/C=C/C(=O)O)cc1S(=O)(=O)N1CCC(C)CC1 | 6 | 2 | 5 | 4 | 1
CC(C)NC(=O)c1cc2c(=O)n3ccccc3nc2s1 | 4 | -12 | -1 | -3 | -4
Cc1ccc(S(=O)(=O)c2c(N)n(CCN3CCOCC3)c3nc4ccccc4nc23)cc1C | -2 | 14 | 0 | 15 | -2
Cc1ccccc1-c1nn(-c2ccc(F)cc2F)cc1CNC1CC1 | -5 | 3 | 3 | 3 | -5
O=S(=O)(c1ccc(Br)cc1)N1CCC2(CC1)OCCO2 | -2 | -1 | 1 | 1 | -1
COc1ccc(CNC(=O)Nc2cccc(C(F)(F)F)c2)cc1OC | -6 | 4 | 1 | 2 | -10
Cc1onc(-c2ccccc2Cl)c1C(=O)Nc1nnc(-c2cccc([N+](=O)[O-])c2)s1 | 4 | 35* | -2 | 3 | -5
Cc1cccc(N2C(=O)NC(=O)/C(=C/c3ccc(N4CCOCC4)cc3)C2=O)c1 | -9 | 21 | 1 | 0 | -11
CCC(C)Nc1nc(N)c([N+](=O)[O-])c(Nc2ccccc2OC)n1 (stereo not drawn) | -9 | 39* | 2 | 2 | 69
COc1cc(CNc2ncnc3c2ncn3[C@H]2CN(CCc3ccccc3)C[C@@H](CO)O2)cc(OC)c1OC | . | 6 | . | 1 | .
COc1ccc(OC)c2sc(N(CCN(C)C)C(=O)/C=C/c3cccs3)nc12 | 2 | 33* | 3 | 4 | 85
Cc1cc(C)c(-c2cc(NC(=O)COC(=O)c3ccc(C#N)cc3)n(-c3ccccc3)n2)cc1C | -51 | -3 | -1 | -1 | 9
CCC(C)(C)NC(=O)C(c1ccc(F)cc1)N(Cc1cccs1)C(=O)c1cnccn1 (stereo not drawn) | -4 | 3 | 0 | -2 | 7
O=C(O)C1CCN(C(=O)CCN2C(=O)S/C(=C\c3ccccc3)C2=O)CC1 | 4 | 35* | -2 | -2 | -2
Cc1ccsc1/C=N/NC(=O)c1nnn(-c2nonc2N)c1CN(C)c1ccccc1 | -9 | 37* | -1 | 2 | 2
SMILES | Rv3671c protease | GDH-TPI counter | Mtb UGM inh | FBA Mtb inh | Mtb bLac sens
COc1ccc(-c2cn3nc(SCC(=O)NCC4CCCO4)ccc3n2)cc1 (stereo not drawn) | -7 | 24 | 4 | 128* | -9
COc1ccc(CN2C(=O)NC(=O)/C(=C/c3ccc([N+](=O)[O-])s3)C2=O)cc1 | -9 | 31* | -2 | -6 | 99
CCN(Cc1nc2cc(Cl)ccc2c(=O)[nH]1)C(=O)c1nn(C)c(=O)c2ccccc12 | -8 | 1 | 1 | 5 | 13
O=C(COc1ccc2c3c(c(=O)oc2c1)CCCC3)N1CCN(c2ccc(F)cc2)CC1 | 3 | 6 | 1 | 4 | -5
CCCn1cc(CN2CCC(n3nccc3NC(=O)CCOc3ccccc3)CC2)c(C)n1 | 1 | 0 | 0 | 0 | -5
COc1ccc(-c2nc(C#N)c(NCCCN(C)C)o2)cc1OC | 3 | 12 | 3 | + | -3
CCOC(=O)CNC(=O)N1Cc2cc(-c3ccc(OC)cc3)ccc2-n2nncc2C1 | . | . | . | 124* | .
CC(C)c1nc(NCc2ccccc2)c(C#N)c2c1CCCC2 | -1 | 13 | -1 | 0 | 16
COc1cccc(CN(C)C(=O)[C@@H](NC(=O)c2ccc(C)cc2)C(C)C)c1 | 1 | 10 | 3 | -1 | -3
O=C(/C=C/c1ccco1)Nc1ccc2nc3n(c(=O)c2c1)CCCC3 | -1 | 30 | 4 | 2 | 0
CC(C)(CO)NCc1c(OCc2ccc(Cl)cc2)ccc2ccccc12 | 4 | 15 | -1 | 17 | 21
NC(=S)N/N=C/c1ccccc1O | -2 | 15 | 4 | 5 | 91
O=C(C(=O)N1CCOCC1)c1cn(Cc2ccc(F)cc2)c2ccccc12 | -3 | 32* | 0 | -4 | -1
CCC(=O)c1cn([C@H](CCC(OC)OC)CC(=O)OC(C)(C)C)cc1CC | -8 | 0 | -1 | 0 | -2
CN(C)c1ccc(C2N3CC4(C)CN2CC(C)(C3)C4O)cc1 (stereo not drawn) | 0 | 42* | 4 | 4 | -1
CC1CCC2(CC1)NC(=O)N(NC(=O)c1cc3ccccc3o1)C2=O (stereo not drawn) | -4 | 2 | -2 | -1 | 2
Fc1ccc(-c2cnc3n2CCCCC3)cc1 | -8 | 4 | 0 | 4 | 8
COc1ccccc1C(=O)N/N=C/c1ccc2c(c1)OCO2 | 6 | 9 | -3 | -1 | -2
CCCOc1cccc(-c2nnc(NC(=O)c3ccco3)s2)c1 | -1 | 49* | 1 | 10 | -2
CCc1nnc(NS(=O)(=O)c2ccc(NC(=O)/C=C/c3ccc(OC)cc3OC)cc2)s1 | -64 | 40* | 0 | 4 | -2
COc1ccc(/C=C/C(=O)c2ccc(O)cc2)cc1 | -7 | 29 | -2 | 5 | 3
CC(/C=N/NC(=O)c1ccncc1)=C\c1ccccc1 | 0 | 45* | -1 | -2 | 99
CN(C)c1cccc(NC2=CC(=[N+]3CCOCC3)CC(C)(C)C2)c1 | 5 | 37* | 3 | 0 | -3
O=C(N/N=C/c1cc(Cl)c(O)c(Cl)c1)c1cc2c(ccc3ccccc32)o1 | 29 | 32* | 3 | 4 | ?
COc1ccc(OC)c(NC(=O)c2c(NC(=O)CCC(=O)O)sc3c2CCCCC3)c1 | 3 | 6 | 0 | 1 | 5
SMILES | Rv3671c protease | GDH-TPI counter | Mtb UGM inh | FBA Mtb inh | Mtb bLac sens
O=[N+]([O-])c1ccc(-c2cn3c(n2)SCC3)cc1 | -2 | 37* | -1 | 1 | 1
CCOC(=O)C1=C(O)C(=O)N(c2ccc(S(N)(=O)=O)cc2)C1c1cccc([N+](=O)[O-])c1 (stereo not drawn) | 3 | 32* | -2 | 3 | -6
COc1cc2oc3ccc(C#Cc4ccc(N)cc4)cc3c(=O)c2cc1OC | 0 | 24 | 0 | 8 | 1
CCN1C(=O)CC(n2c(C)nc3ccccc32)C1=O (stereo not drawn) | 8 | 9 | -4 | 1 | -5
CC(=O)c1c(C)[nH]c(C(=O)COC(=O)c2nccnc2N)c1C | 11 | 10 | -1 | 157* | 3
Cc1cc2oc(=O)cc(CN(C)Cc3ccccc3F)c2cc1Cl | -4 | 17 | 3 | 1 | 3
CC(=O)Nc1ccc(Br)c2ccccc12 | 5 | 5 | -2 | -3 | 5
CCC1(c2ccccc2)NC(=O)N(CC(=O)Nc2ccc3c(C)cc(=O)oc3c2)C1=O (stereo not drawn) | -11 | 21 | 0 | 198* | -3
